Only some compounds are listed: those with a hit (about 7.5% of all), similar ones and a draw of the others.
Luc counter: blocks Kinase-Glo luciferase, a counter-screen artifact; Q27757; Kinase-Glo luciferase, ATP luminescence, 8 min; Potency, µM (doses to about 38.3 µM), hits mostly inhibitors; 0.28% of 200,000 active; AID 1379; further: nearly all actives have a fitted effect of over 60% in size
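Light output from Kinase-Glo luciferase with luciferin and 10 uM ATP in 50 mM imidazole pH 7.2, KCl, MgCl2, Tween 20, BSA; compound pin-delivered, 8-min ambient incubation, then luminescence read.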
FLuc counter: counter-screen for miR-21 project: firefly luciferase inhibitors or activators; P08659; purified FLuc, Km substrates, luminescence inhibition; Potency, µM (titrated, usually from 57.5 µM), actives largely listed as inhibitors; 6.9% of 360,000 active; further: nearly all actives have a fitted effect of over 55% in size
Target sequence (P08659 whole entry, looked up): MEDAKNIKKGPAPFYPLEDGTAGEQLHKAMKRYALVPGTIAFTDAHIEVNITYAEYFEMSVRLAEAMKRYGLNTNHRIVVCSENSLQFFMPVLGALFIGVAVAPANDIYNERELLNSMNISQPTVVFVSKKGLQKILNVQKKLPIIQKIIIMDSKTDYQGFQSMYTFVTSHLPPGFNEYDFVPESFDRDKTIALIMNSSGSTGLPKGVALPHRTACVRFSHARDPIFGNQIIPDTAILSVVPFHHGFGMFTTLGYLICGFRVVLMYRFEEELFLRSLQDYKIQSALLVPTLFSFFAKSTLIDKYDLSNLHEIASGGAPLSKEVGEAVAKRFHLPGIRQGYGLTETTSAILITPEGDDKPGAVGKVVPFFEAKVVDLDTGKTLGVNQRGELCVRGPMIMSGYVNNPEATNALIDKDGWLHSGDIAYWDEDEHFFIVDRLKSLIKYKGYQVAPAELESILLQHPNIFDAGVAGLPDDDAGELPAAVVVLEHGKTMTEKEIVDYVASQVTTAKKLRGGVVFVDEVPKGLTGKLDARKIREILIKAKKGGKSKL
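Biochemical qHTS of compounds, final roughly 60 µM downward over six points, against 10 nM purified firefly luciferase using Km concentrations of substrates (10 uM D-luciferin, 10 uM ATP) in Tris acetate pH 7.5 buffer; luminescence output.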
ELG1 genotox: genotoxicity induction in ELG1-luciferase HEK293T cells; HEK293T ELG1-luciferase reporter, luminescence, 16 h; 1.3% of 330,000 active; AID 504466; Potency, µM (doses to about 46 µM), hits mostly activators; further: nearly all actives have a fitted effect of over 60% in size
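Reporter readout depends on ELG1 protein level, which increases with genetic stress. After 16 hr compound exposure at 37 °C, luciferase activity was quantified using ONE-Glo.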
NPC1 promoter act: activators of NPC1 promoter | Huh7 NPC1 promoter luciferase reporter, 24 h | Potency, µM (doses to about 9.22 µM), actives largely listed as activators | 2.4% of 320,000 active | AID 485313; further: nearly all actives have a fitted effect of over 60% in size
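In 1536-well qHTS, Huh7 cells harboring an NPC1 promoter–luciferase construct received compound for 24 h; activation was quantified by luminescence following luciferase reagent addition.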
SMN2 splice enh: increases expression of the SMN2 splice variant. HEK293 SMN2-luciferase splicing reporter, luminescence, 30-36 h. Potency, µM (doses to about 46.1 µM), hits mostly activators. 2.8% of 210,000 active; further: nearly all actives have a fitted effect of over 55% in size
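qHTS luciferase splicing reporter: luminescence rises when SMN2 exon 7 is included in transfected HEK293 cells. Compound exposure lasted 30-36 h at 37C, with 4.5 mM final sodium butyrate as control, followed by a ONE-Glo read.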
Rab9 prom act: activators of Rab9 promoter | Huh7 Rab9 promoter-luciferase reporter, luminescence, 24 h | Potency, µM (titrated, usually from 9.22 µM), hits mostly activators | 2.8% of 320,000 active | AID 485297; further: nearly all actives have a fitted effect of over 60% in size
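Luminescence from Amplite-detected luciferase (10 minutes, ambient) reports Rab9 promoter activation. Before that, stable Rab9-luciferase Huh7 cells (1500/well, reduced-serum OP-MEM I plus 10% FBS) were exposed to compound for 24 hours at 37C.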
Of the large screens only hits and unclear results are named; the others gave an inactive call. The call rests on the fitted dose curve; in most records, active means well fitted curve in the direction sought with a large enough effect; inconclusive means small, poorly fitted or top-dose-only effect, or another doubt; inactive means no such curve, though single readings can be large; an effect the other way counts as inactive or inconclusive.

CC(C)(C)c1ccc(NC(=O)Nc2ccc(OCC(=O)N3CCOCC3)cc2)cc1	FLuc counter 0.48µM, ELG1 genotox inconclusive, NPC1 promoter act 3.2µM, SMN2 splice enh 16µM, Rab9 prom act 2.2µM
Cc1c(Cl)cccc1NC(=O)c1cnc2sc(N3CCCC3)nn2c1=O	none (no result: Luc counter, ELG1 genotox, NPC1 promoter act, SMN2 splice enh, Rab9 prom act)
CCCCC(=O)Nc1ccc2c(c1)nc1n2CCSC1	FLuc counter 24µM, ELG1 genotox 7.3µM, NPC1 promoter act 3.5µM, SMN2 splice enh inconclusive, Rab9 prom act 3.5µM
O=C(CCl)Nc1ccccc1C(=O)Nc1ccc2c(c1)OCO2	NPC1 promoter act 0.708µM, Rab9 prom act 0.398µM (no result: Luc counter, SMN2 splice enh)
Cn1cccc1C(=O)OCC(=O)c1cc2ccccc2o1	FLuc counter 12µM
CCN(CC)c1ccc2cc(-c3nc4ccccc4n3C)c(=O)oc2c1	FLuc counter 1.9µM, ELG1 genotox inconclusive, NPC1 promoter act inconclusive, SMN2 splice enh inconclusive
CCN(CC)c1ccc2cc(-c3nc4ccccc4[nH]3)c(=O)oc2c1	Luc counter inconclusive, FLuc counter 0.0757µM, ELG1 genotox 0.146µM, NPC1 promoter act 0.282µM, Rab9 prom act 0.1µM
CC(C)c1ccc2nc(SCC(=O)NCC3CCCO3)c(C#N)cc2c1 (stereo not drawn)	NPC1 promoter act inconclusive, Rab9 prom act inconclusive (no result: Luc counter, SMN2 splice enh)
CCOC(=O)N1CCC2(CC1)OC(=O)C(C)=C2C(=O)NCc1cccc(F)c1	none (no result: Luc counter, ELG1 genotox, NPC1 promoter act, SMN2 splice enh, Rab9 prom act)
COc1cc(CCN2C(=O)c3cccc4cccc(c34)C2=O)c(S(=O)(=O)N2CCCCCC2)cc1OC	FLuc counter inconclusive
Cc1ccc(C(=O)Nc2nnc(CC(=O)N/N=C/c3ccc(O)c(O)c3)s2)cc1	FLuc counter 4.78µM (no result: Luc counter, SMN2 splice enh)
O=C(c1ccccc1)c1cccc(NC(=O)c2ccc(Br)o2)c1	FLuc counter 23.9µM, Rab9 prom act inconclusive
Cc1cc(C(=O)COC(=O)c2n[nH]c(=O)c3ccccc23)c(C)n1C	FLuc counter 1.7µM, ELG1 genotox inconclusive (no result: Luc counter, SMN2 splice enh)
O=C(Nc1ccc2c(c1)OCO2)c1c(F)c(F)c(F)c(F)c1F	none
N#Cc1cccc(NC(=O)N2CCCC3(CCN(S(=O)(=O)c4ccccc4)CC3)C2)c1	none (no result: FLuc counter, ELG1 genotox, NPC1 promoter act, Rab9 prom act)
CCC1(c2ccc(F)cc2)NC(=O)N(CC(=O)NCC(=O)Nc2cccc(C)c2C)C1=O (stereo not drawn)	none (no result: Luc counter, SMN2 splice enh)
CC(c1ccccc1)N1C(=O)c2ccc(C(=O)Nc3ccccc3C(=O)O)cc2C1=O (stereo not drawn)	FLuc counter 24µM (no result: Luc counter, SMN2 splice enh)
N=c1oc2ccc3ccccc3c2cc1-c1nc(-c2ccccc2)cs1	none
Cc1ccc(C)c(NC(=O)CCN2C(=O)c3ccccc3Sc3ncccc32)c1	none (no result: Luc counter, ELG1 genotox, NPC1 promoter act, SMN2 splice enh, Rab9 prom act)
Cc1ccc(OCC(=O)Nc2ccccc2F)cc1C	FLuc counter 9.5µM, ELG1 genotox 10µM, Rab9 prom act inconclusive (no result: SMN2 splice enh)
Cc1ccc(NC(=O)CCCc2ccccc2)nc1	FLuc counter 17µM, ELG1 genotox inconclusive, NPC1 promoter act inconclusive, SMN2 splice enh 16µM, Rab9 prom act 4µM
Nc1[nH]c(=O)[nH]c(=O)c1N=Nc1ccccc1Cl	FLuc counter inconclusive (no result: Luc counter, SMN2 splice enh)
CC12CCC(C(=O)Nc3nc4ccccc4s3)(OC1=O)C2(C)C (stereo not drawn)	FLuc counter 17µM, ELG1 genotox inconclusive, NPC1 promoter act inconclusive, SMN2 splice enh inconclusive, Rab9 prom act inconclusive
CCSc1ccc(-c2ccc(C)cc2)nn1	FLuc counter 2.39µM, ELG1 genotox inconclusive, NPC1 promoter act 1µM, SMN2 splice enh 10µM, Rab9 prom act 0.708µM
COc1cccc(COc2ccccc2C2Nc3ccc(Br)cc3C(=O)N2NC(=O)c2ccncc2)c1 (stereo not drawn)	FLuc counter inconclusive
CNC(=S)Nc1cccc(Cl)c1C	none
COc1ccc(C(=O)c2oc3ccccc3c2NC(=O)c2cccc(OC)c2)cc1	none (no result: Luc counter, ELG1 genotox, NPC1 promoter act, Rab9 prom act)
COc1cc(OC)cc(C(=O)O/N=C(\N)c2cccc(C)c2)c1	FLuc counter 24µM, NPC1 promoter act inconclusive, Rab9 prom act inconclusive (no result: Luc counter, SMN2 splice enh)
COC(=O)c1ccc(C(NC(=O)OCc2ccccc2)/C(C)=C/[C@@H](C)C(=O)N[C@@H](CO)Cc2ccccc2)cc1 (stereo partly drawn)	none (no result: FLuc counter, ELG1 genotox, NPC1 promoter act, Rab9 prom act)
CCOc1ccc(N2CCc3c(C)nc(SC)nc32)cc1	none
CC(C)Oc1ccc(C(=O)NC2(C(F)(F)F)NC(=O)N(CCCc3ccccc3)C2=O)cc1 (stereo not drawn)	none
O=c1cc(C(F)(F)F)[nH]c2ccc(OC(F)(F)F)cc12	FLuc counter 21µM (no result: Luc counter, SMN2 splice enh)
C=CCOc1nc2c(c(=O)n(Cc3ccc(Cl)cc3)c(=O)n2C)n1C	none (no result: Luc counter, SMN2 splice enh)

Screening results deposited in PubChem by National Center for Advancing Translational Sciences (NCATS).
